NPR1 activator: GC-A stimulated cGMP production enhancers – HEK293 GC-A cells, cGMP TR-FRET, EC30 ANP, primary screen; Atrial natriuretic peptide receptor 1 (Homo sapiens), P16066; 0% at EC30 ANP, 100% saturating ANP; activation, % at 10 µM; hit rate 0.14% among 370,000; in the data active means activation above about 40%
Target sequence (P16066 whole entry, looked up): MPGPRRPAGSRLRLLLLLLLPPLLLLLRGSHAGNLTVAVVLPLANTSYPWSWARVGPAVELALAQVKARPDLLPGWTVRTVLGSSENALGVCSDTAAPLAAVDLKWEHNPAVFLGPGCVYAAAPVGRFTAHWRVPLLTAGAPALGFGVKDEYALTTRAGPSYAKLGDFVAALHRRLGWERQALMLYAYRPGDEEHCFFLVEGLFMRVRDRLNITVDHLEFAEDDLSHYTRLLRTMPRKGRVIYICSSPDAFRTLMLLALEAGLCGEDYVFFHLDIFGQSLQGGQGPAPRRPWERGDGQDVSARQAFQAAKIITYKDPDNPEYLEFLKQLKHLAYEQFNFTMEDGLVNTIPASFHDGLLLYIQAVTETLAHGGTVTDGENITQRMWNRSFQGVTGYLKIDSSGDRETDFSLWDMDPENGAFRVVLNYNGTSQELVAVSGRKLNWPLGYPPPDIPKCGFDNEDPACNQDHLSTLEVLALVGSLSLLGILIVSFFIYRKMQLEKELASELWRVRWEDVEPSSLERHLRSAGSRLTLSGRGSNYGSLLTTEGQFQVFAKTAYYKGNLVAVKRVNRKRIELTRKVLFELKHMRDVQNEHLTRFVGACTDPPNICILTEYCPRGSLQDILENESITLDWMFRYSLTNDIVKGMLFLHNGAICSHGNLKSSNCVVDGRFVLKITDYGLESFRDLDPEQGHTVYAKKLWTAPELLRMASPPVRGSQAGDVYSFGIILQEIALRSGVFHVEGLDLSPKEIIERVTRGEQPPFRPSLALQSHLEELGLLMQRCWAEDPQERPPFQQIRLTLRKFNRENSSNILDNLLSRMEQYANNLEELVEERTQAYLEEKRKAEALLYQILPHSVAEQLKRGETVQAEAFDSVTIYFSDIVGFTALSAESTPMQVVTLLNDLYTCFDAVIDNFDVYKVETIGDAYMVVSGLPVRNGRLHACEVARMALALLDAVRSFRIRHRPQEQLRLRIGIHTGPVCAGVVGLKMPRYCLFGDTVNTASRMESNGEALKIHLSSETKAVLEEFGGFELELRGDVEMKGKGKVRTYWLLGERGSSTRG
HSV augment: enhancers of HSV replication in host cells, fold increase, host cell viability; maximum fold increase; HSV replication augmentation in cells; hit rate 0.005% among 220,000; in the data active means maximum fold increase above about 1.5; tested in PC3 cells
H9c2 TAG inh: inhibitors of triacylglycerol accumulation, primary screen, cell-based, uHTS, fluorescence, H9c2; H9c2 cells, Nile Red lipid (TAG) fluorescence; cells loaded with 200 µM oleic acid; inhibition, % at 12.5 µM; hit rate 0.66% among 230,000;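 active means pattern-corrected inhibition of lipid staining of at least 50% with the nuclear-stain viability signal not falling by more than 50%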;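 further: 0% = DMSO wells and 100% = triacsin C control wells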
NPR2 activator: human GC-B receptor activators, primary screen, HEK293 GC-B cells, cGMP TR-FRET, EC30 CNP; Atrial natriuretic peptide receptor 2 (Homo sapiens), P20594; activation, % at 10 µM; AID 1920062, 2024; 0% at EC30 CNP, 100% saturating CNP; hit rate 0.11% among 370,000;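 active means activation at 10 µM reaching about 35% in either raw or pattern-adjusted values, limit read from the data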
A1 inh: caspase 3/7 activation in MEF A1-2A-BIM cells, primary screen, A1 inhibitor project, cell-based, luminescence, HTS; Caspase-Glo 3/7 luminescence, 3 h; percent of clofoctol response, vehicle zero; caspase activation, % (test concentration not listed); hit rate 0.066% among 330,000; AID 2462, 2010;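 active means over half of replicate activation scores above 10%, or exactly half above 10 with the replicate mean above 10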
Efflux pump mplx: inhibitors of Candida efflux pumps in yeast, primary screen, S. cerevisiae, Nile Red, multiplex; hit rate 0.44% among 330,000; inhibition, % at 10 µM; S. cerevisiae Candida pump triplex;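 active means plate passing quality check with inhibition over a set limit, or well fluorescence over plate mean plus 4 SD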;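 further: Nile Red retained in pooled yeast measured as flow cytometry median fluorescence; 0% = buffer negative control and 100% = Enniatin B positive control; higher means more Nile Red kept so more efflux inhibition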
Cmpd fluor yeast: flagged as fluorescent in efflux inhibitor counter-screen. S. cerevisiae AD/pABC3, compound fluorescence, flow cytometry. fluorescence ratio to DMSO, % at 10 µM. AID 588517. shares compounds with Efflux pump mplx. hit rate 4% among 1,700;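 active means fluorescence ratio to DMSO above its plate's cutoff, the plate mean ratio plus 5 SD, cut at about 210% in these data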;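 further: unstained yeast with no Nile Red so the signal is compound autofluorescence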
CaMdr1 efflux inh: inhibitors of Candida albicans Mdr1 efflux, confirmation, flow cytometry, singleplex, Cherry Pick1 set; hit rate 1% among 1,700; shares compounds with Efflux pump mplx; inhibition, % at 10 µM; AID 588518, 2011; S. cerevisiae AD/CaMDR1, Nile Red efflux; in the data active means inhibition above about 26%;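 further: 0% = DMSO vehicle and 100% = reference inhibitor; higher means more Nile Red retained so more efflux inhibition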
CaCdr2 efflux inh: inhibitors of Candida albicans Cdr2 efflux pump, confirmation, S. cerevisiae AD/CaCDR2, flow cytometry, cherry pick 1, singleplex | hit rate 4% among 1,700 | Nile Red retention ratio vs DMSO, % at 10 µM | Nile Red retention | AID 588520, 2011 | shares compounds with Efflux pump mplx; in the data active means Nile Red retention ratio vs DMSO above about 190%;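 further: higher ratio means more blocking of Cdr2 efflux of the dye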
CaCdr1 efflux inh: inhibitors of Candida albicans Cdr1 efflux pump, confirmation, S. cerevisiae AD/CaCDR1, flow cytometry, cherry pick 1, singleplex; hit rate 1% among 1,700; shares compounds with Efflux pump mplx; inhibition, % at 10 µM; Nile Red efflux;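 active means inhibition above the screen-wide mean plus twice its standard deviation, cut at about 32% in these data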
An asterisk follows results filed as active. Sampled rows, rich in hits. Any-hit rate of the full collection: about 1%.

How did CN(CC(=O)NCCc1ccc(S(N)(=O)=O)cc1)S(=O)(=O)c1cccc2nsnc12 do in these assays?
NPR1 activator: 0.7; NPR2 activator: 0.9; A1 inh: -0.3; Efflux pump mplx: 0.0

How did CCOc1cccc(N(C(=O)CCC(=O)Nc2cc(C)on2)C(C(=O)NC(C)(C)C)c2ccc(OC)cc2)c1 (centres undefined) do in these assays?
NPR1 activator: -9.2; NPR2 activator: -9.1; A1 inh: -0.2; Efflux pump mplx: 0.5*; Cmpd fluor yeast: 110.0; CaMdr1 efflux inh: 0.0; CaCdr2 efflux inh: 120.4; CaCdr1 efflux inh: -0.1

Results for COc1cc(/C=N/N2CCN(c3ccc(Cl)cc3)CC2)cc(OC)c1OC(C)=O ?
NPR1 activator: -6.2; NPR2 activator: -0.8; A1 inh: 0.4; Efflux pump mplx: 1.2*; Cmpd fluor yeast: 88.7; CaMdr1 efflux inh: 0.0; CaCdr2 efflux inh: 108.1; CaCdr1 efflux inh: -0.4

What do the screens show for `Cc1noc(C)c1C(=O)N1CCC2(CC1)Oc1ccc(F)cc1C(=O)C21CC(c2ccc(Cl)cc2)=NO1` (centres undefined)?
NPR1 activator: -2.8; HSV augment: inactive; H9c2 TAG inh: 0.3; NPR2 activator: 3.1; A1 inh: -0.8; Efflux pump mplx: 6.4*; Cmpd fluor yeast: 99.8; CaMdr1 efflux inh: 0.0; CaCdr2 efflux inh: 97.7; CaCdr1 efflux inh: 0.0

What do the screens show for `COc1cccc(C=NNC(=O)CSc2nc3ccccc3[nH]2)c1O`?
NPR1 activator: -2.0; NPR2 activator: -11.2

How did COc1ccc(NC(=O)c2cc(-c3cc(F)ccc3OCC3CCCO3)n[nH]2)cc1OC (centres undefined) do in these assays?
NPR1 activator: 22.9; H9c2 TAG inh: 18.5; NPR2 activator: 31.3

Results for CCOC(=O)N1CCN(C(=O)C[C@H]2C[C@@]3(C(=O)OC)C(=C[C@H](C(C)C)O[C@@H]3C3CC3)N(CCC3=CCCCC3)C2=O)CC1 ?
NPR1 activator: 0.0; NPR2 activator: 3.4

How did COC(=O)[C@H](CCSC)NC(=O)NCc1ccccn1 do in these assays?
NPR1 activator: 3.0; HSV augment: inactive; NPR2 activator: -1.5; A1 inh: 0.3; Efflux pump mplx: 0.8*; Cmpd fluor yeast: 104.6; CaMdr1 efflux inh: 0.1; CaCdr2 efflux inh: 112.2; CaCdr1 efflux inh: -0.1

What do the screens show for `CCn1cc(C(=O)O)c(=O)c2cnc(N3CCN(C(=S)NC(=O)c4ccccc4)CC3)nc21`?
NPR1 activator: -1.8; HSV augment: inactive; H9c2 TAG inh: 11.8; NPR2 activator: -1.8; A1 inh: 0.6; Efflux pump mplx: 0.8*; Cmpd fluor yeast: 93.4; CaMdr1 efflux inh: -0.1; CaCdr2 efflux inh: 97.7; CaCdr1 efflux inh: -0.1

Results for Cc1cc(NS(=O)(=O)c2ccc(NC(=O)C(CC(C)C)N3C(=O)c4ccccc4C3=O)cc2)nc(C)n1 (centres undefined) ?
NPR1 activator: 4.5; HSV augment: inactive; H9c2 TAG inh: 6.3; NPR2 activator: 1.4; A1 inh: -0.1; Efflux pump mplx: 0.9*; Cmpd fluor yeast: 100.2; CaMdr1 efflux inh: -0.2; CaCdr2 efflux inh: 97.2; CaCdr1 efflux inh: -0.2

Results for O=C1C=CC(=O)N1c1cccc(-c2ccccc2)c1 ?
NPR1 activator: -14.0; HSV augment: inactive; H9c2 TAG inh: 24.1; NPR2 activator: -5.7; A1 inh: 12.7*; Efflux pump mplx: 2.6*; Cmpd fluor yeast: 84.0; CaMdr1 efflux inh: 0.0; CaCdr2 efflux inh: 101.5; CaCdr1 efflux inh: -0.3

What do the screens show for `Cc1ccc(-n2c(SCC(=O)c3ccc(-c4ccccc4)cc3)nnc2-c2ccc(C(C)(C)C)cc2)cc1`?
NPR1 activator: 0.3; NPR2 activator: 2.8

How did COc1ccc(C(CCN2CCOCC2)c2c(OC)cc(OC)c3c(-c4ccccc4)cc(=O)oc23)cc1 (centres undefined) do in these assays?
NPR1 activator: 1.8; H9c2 TAG inh: 14.8; NPR2 activator: -1.7; Efflux pump mplx: 1.6*; Cmpd fluor yeast: 95.0; CaMdr1 efflux inh: -0.2; CaCdr2 efflux inh: 85.2; CaCdr1 efflux inh: 0.0

What do the screens show for `COc1ccc(CNC(=O)c2cc(-c3ccccc3)c(N3CCOCC3)s2)cc1OC`?
NPR1 activator: 16.2; NPR2 activator: 12.5

How did O=C(COC(=O)c1ccc2c(c1)OCCO2)Nc1cccc(S(=O)(=O)N2CCOCC2)c1 do in these assays?
NPR1 activator: -1.3; HSV augment: inactive; H9c2 TAG inh: -5.3; NPR2 activator: -0.8; A1 inh: 0.0; Efflux pump mplx: 0.5*; Cmpd fluor yeast: 104.0; CaMdr1 efflux inh: -0.1; CaCdr2 efflux inh: 105.1; CaCdr1 efflux inh: -0.1

Results for CC(=O)NN1C(=O)/C(=C\c2ccc(O)cc2)SC1=S ?
NPR1 activator: -3.5; HSV augment: inactive; H9c2 TAG inh: -8.4; NPR2 activator: -1.6; A1 inh: -5.2; Efflux pump mplx: 0.0

What do the screens show for `COc1ccc(Br)cc1/C=N/Nc1cccc(C(=O)O)c1`?
NPR1 activator: 0.4; HSV augment: inactive; H9c2 TAG inh: 8.8; NPR2 activator: 5.8; A1 inh: -1.0; Efflux pump mplx: 0.0

How did N#C/C(=C/c1ccco1)c1nc2ccccc2s1 do in these assays?
NPR1 activator: -4.4; HSV augment: inconclusive; NPR2 activator: -3.1; A1 inh: -6.2; Efflux pump mplx: -0.2; Cmpd fluor yeast: 98.9; CaMdr1 efflux inh: -0.3; CaCdr2 efflux inh: 106.3; CaCdr1 efflux inh: 0.1

What do the screens show for `CCCCN1CCN(C(=O)C2CCN(S(=O)(=O)c3ccc4[nH]c(=O)oc4c3)CC2)CC1`?
NPR1 activator: -0.5; NPR2 activator: 4.3

Screening data (PubChem)
